# In PubChem BioAssay (NCI):
# Compounds without any hit were thinned out: in the full panel of roughly 79,000, 15% have a hit. Active and inactive are the calls of the source. Cut-off read from the data, not from the text of the source: active = growth inhibition above about 70%; inactive = the rest.
# Test: NCI Yeast Anticancer Drug Screen. Data for the CLN2oe strain (AID 163);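 note: 0% = growth of vehicle-only control cultures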
# Details: S. cerevisiae CLN2oe strain, hits give high values
# Protocol: Growth inhibition of yeast strains with defined genetic alterations is measured as a screen for potential anti-cancer activity. Selected strains with alterations in DNA damage repair or cell cycle control were exposed to compounds and growth inhibition was measured relative to vehicle treated controls. The strain used in this assay is CLN2oe
SMILES,growth inhibition (at 1.2 µM),growth inhibition (at 3.7 µM),growth inhibition (at 11.0 µM),growth inhibition (at 33.0 µM),growth inhibition (at 100.0 µM)
CC(C)(Br)C(=O)/C=C/c1ccc(Cl)c(Cl)c1,-3% (inactive),-1% (inactive),-5% (inactive),0% (inactive),0% (inactive)
CCOC(=O)C1=C(C(=O)c2ccccc2)C(c2ccccc2[N+](=O)[O-])C(C(=O)c2ccccc2)=C(C(=O)OCC)N1,0% (inactive),0% (inactive),2% (inactive),3% (inactive),0% (inactive)
O=C1Nc2ccccc2/C1=C/COc1ccccc1,0% (inactive),2% (inactive),15% (inactive),39% (inactive),98% (active)
C/C(=N\NC(=S)SCc1ccccc1)c1ccccn1,2% (inactive),2% (inactive),60% (inactive),96% (active),89% (active)
CSC(=S)N/N=C(\C)c1cccc(C)n1,-24% (inactive),-24% (inactive),-15% (inactive),21% (inactive),97% (active)
CC(C)/C(Cl)=N\OC(=O)Nc1cccc(Cl)c1,-4% (inactive),-3% (inactive),-6% (inactive),-3% (inactive),10% (inactive)
O=Nc1c(NO)ccc2nn(-c3ccccc3)nc12,5% (inactive),35% (inactive),97% (active),98% (active),98% (active)
BrCC[P+](c1ccccc1)(c1ccccc1)c1ccccc1,-21% (inactive),-22% (inactive),2% (inactive),90% (active),95% (active)
